Records with an inconclusive call do not appear. Active and inactive are the calls of the source. The calls were made as follows: active = hit-call score of the fitted dose curve at least 0.9, where 1 is the maximum; inconclusive = response in the unintended direction; inactive = score below 0.9.

This passage reports outcome results from PubChem BioAssay (EPA / NIEHS).

The test is described as follows: ACEA_ER_80hr: ACEA Biosciences xCELLigence Real-Time Cell Analysis on Estrogen Receptor Agonism for Proliferation (AID 2282667). Conditions: T47D proliferation, impedance (xCELLigence), 80 h. Summed up: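 T47D human breast cells were seeded on electrode plates, monitored overnight, then exposed continuously to compounds in eight-point 1:4 dilutions from 100 uM (max 0.5% DMSO). Impedance-based growth was read at 80 h, fitted upward relative to DMSO.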
Consider `NC(N)=NC(N)=NCCc1ccccc1`, for which the call was inactive.
For `CCn1cc(C(=O)O)c(=O)c2ccc(C)nc21` the value was “inactive”; for `CCCCCCCCCCCCCCCCCC(=O)OCCCCCCCCCCCCCC(C)C`, “inactive”.
As for `CCC(C)COC(=O)CC(C)C` (centres undefined), the result was inactive.
